Pin1 inh = inhibitors of human Pin1 | Pin1 FP peptide displacement, HiFluor488, 10 min | Q13526 | 390,000 tested, 0.009% active | AID 504891 | Potency, µM (titrated, usually from 115 µM), hits mostly inhibitors; active = well fitted inhibition curve with a large enough effect in the polarisation, with a control signal flat, not every such curve was filed as active; inconclusive = small, poorly fitted or top-dose-only effect, or effect the other way, or a change in a side signal; inactive = no such curve, though single readings can be large or run the other way; the % refers to the polarisation
TSHR antag = antagonists of human thyroid stimulating hormone receptor; P16473; TSHR-expressing cells, TSH-stimulated cAMP HTRF, 2 h; hits give low values; activity change, negative = inhibition, % at 11.5 µM; 330,000 tested, 0.2% active;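 active = activity change below a set negative limit, meaning inhibition stronger than a set level, cut at about -70% in these data; inconclusive = activity change between two set negative limits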
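TSHR-expressing cells were treated with compounds, then stimulated with TSH at EC80 (4nM final) for 2 hours at 37 deg C. Cellular cAMP was measured by HTRF competition between lysate cAMP and cAMP-d2 for a cryptate-labelled anti-cAMP antibody.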
gsp antag = gsp mutant antagonism; 340,000 tested, 0.4% active; gsp-mutant cells, cAMP HTRF, 30 min; Potency, µM (series often up to 76.9 µM), usual class: inhibitors; calls by dose curve; cell line not stated here;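 note: intracellular cAMP measured with PDE inhibitor Ro 20-1724 present during compound exposure; nearly all actives have a fitted effect of over 65% in size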
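Measurement of cellular cAMP by homogeneous time-resolved fluorescence following a 30 min compound exposure at 37C. The PDE inhibitor […] was present throughout; the assay buffer was DPBS with 0.05% BSA and 0.005% Tween 20.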
TCR act = T cell receptor activation; primary human leukocytes, anti-CD3, IL-2 HTRF, 48 h; Potency, µM (series often up to 9.22 µM), usual class: activators; AID 504894; 330,000 tested, under 10 active; active = well fitted activation curve with a large enough effect; inconclusive = small, poorly fitted or top-dose-only effect, or another doubt; inactive = no such curve, though single readings can be large or run the other way
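Primary human leukocytes incubated 48 hr with anti-CD3 beads plus compound, without co-stimulation. Secreted IL-2 measured by HTRF (europium cryptate/d2 anti-IL-2 pair, 320 nm excitation, 665 nm emission).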
gsp agonist = activates gsp, the McCune-Albright syndrome mutation; Potency, µM (top dose mostly 76.9 µM), actives largely listed as activators; AID 624287; 340,000 tested, 0.13% active; gsp mutant cells, cAMP HTRF, 30 min; active = well fitted activation curve with a large enough effect; inconclusive = small, poorly fitted or top-dose-only effect, or another doubt; inactive = no such curve, though single readings can be large or run the other way; cell line not stated here;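 note: phosphodiesterase inhibitor Ro 20-1724 added with compounds to block cAMP breakdown; nearly all actives have a fitted effect of over 60% in size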
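Cells stably selected in G418 were plated at 2000/well, grown 16-24 hr, then given compounds in DMSO with the PDE inhibitor […] (300 uM solution added) for 30 min at 37C; cAMP was read by HTRF.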
Large screens that a line does not name were inactive. Only some compounds are listed: those with a hit (about 0.63% of all), similar ones and a draw of the others.

CCOC(=O)N1CCN(CC(=O)c2ccc(O)c(C)c2O)CC1	none
COc1ccc(OC)c(CCNC(=O)c2ccc3c(c2)N(Cc2ccc(F)cc2)CCS3)c1	gsp antag inconclusive
CCC[C@@H](NS(=O)(=O)c1ccc(C)cc1)C(=O)Oc1ccc2c3c(c(=O)oc2c1)CCC3	gsp antag 28.2µM, gsp agonist inconclusive
COc1cccc(-c2nc(CC(=O)O)cs2)c1OC	none (no result: TCR act)
Clc1ccc2c(c1)-c1nnc(Br)n1-c1ccccc1S2	TSHR antag inconclusive, gsp antag 20µM
OCc1nc2ccccc2n1Cc1c(F)cccc1Cl	none
CC(C)C[C@@H](CNCC(=O)[C@H](CC(C)C)NC(=O)c1[nH]cnc1C(=O)N[C@@H](C)CN)NC(=O)c1nc[nH]c1C(=O)N[C@@H](C)C(=O)O	none (no result: TSHR antag, gsp agonist)
COc1ccccc1CNC(=O)CCCc1nnc2n(C)c(=O)c3sccc3n12	gsp agonist 14.1µM
CC(=O)c1cc2c(cc1N/C(=N/S(=O)(=O)c1ccccc1)c1ccc(Cl)cc1)OCO2	none
COc1ccc2c(c1)[nH]c1c(N3CCSCC3)ncnc12	Pin1 inh inconclusive, gsp antag 28µM
O=C1/C(=C/c2ccc(N3CCOCC3)o2)SC(=Nc2ccccc2)N1CCc1c[nH]c2ccccc12	Pin1 inh inconclusive
COCCN1C(=O)C(O)=C(C(=O)c2cccs2)C1c1ccccc1 (centres undefined)	gsp agonist 3.5µM
CCS(=O)(=O)Nc1ccc(C2=NN(C(=O)c3ccco3)C(c3ccco3)C2)cc1 (centres undefined)	gsp antag inconclusive
Cc1cc(C(=O)CSc2nncs2)c(C)n1-c1c(C)n(C)n(-c2ccccc2)c1=O	none
COc1ccccc1NC(=O)c1ccccc1Oc1ccccc1	Pin1 inh inconclusive, gsp antag 5.6µM
CCC(=O)c1c[nH]c(C(=O)NCc2cccnc2)c1	none
CC1(C)CC(C(CC(=O)N2CCCC2)Cc2ccccc2)CCO1 (centres undefined)	gsp antag 50µM
COC(=O)c1ccccc1-c1ccc(/C=N/Nc2nc(N3CCCC3)nc(N3CCCC3)n2)o1	gsp antag 25µM
CCCNc1c(NS(=O)(=O)c2ccc(Br)cc2)c(=O)oc2ccccc12	TSHR antag -146.7
CCN(CC)S(=O)(=O)c1ccc(O)c(NC(=O)c2cc(-c3cc(OC)c(OC)c(OC)c3)nc3ccccc23)c1	gsp antag 35.5µM, gsp agonist inconclusive
CC1CCC(C(C)C)C2=C1C(C#N)(C#N)C(C#N)(C#N)C(c1ccccc1)N2 (centres undefined)	Pin1 inh inconclusive
COc1ccc(C(=O)CSc2nnc(Cn3cnc4ccccc43)o2)cc1	gsp antag 39.8µM
CCN(CC)C(=O)c1cc2c(=O)n3ccccc3nc2s1	gsp agonist inconclusive
COc1ccc(OC)c(-c2csc(NC(=O)CN3C(=O)NC4(CCCC4)C3=O)n2)c1	none
Cc1cc(C)n2c(SCC(=O)Nc3cc(C)on3)nnc2n1	gsp agonist 22.4µM
CCOC(=O)c1[nH]c(C)c(C(=O)O)c1C	none (no result: Pin1 inh, gsp antag, TCR act, gsp agonist)
Cc1ccc(NC(=O)COc2ccc(N(C)C(=O)C(C)(C)C)cc2)cc1S(=O)(=O)N1CCCCC1	gsp antag 35µM
COc1cccc(NC(=O)CSc2nnc(Cc3cccs3)n2-c2ccc(C)cc2)c1	gsp antag inconclusive
CS(=O)(=O)Nc1ccc(C2=NN(C(=O)c3ccco3)C(c3ccccc3F)C2)cc1 (centres undefined)	gsp antag 28.2µM
CCC(=O)Oc1ccc(C(=O)Nc2ccccc2C(=O)NCC(C)C)cc1	none
COC(=O)c1ccc(=O)c2nc3/c(=C/O)c(O)cc(=O)c3[nH]c12	Pin1 inh 7.1µM (no result: gsp agonist)
CCc1nnc(NC(=O)CSc2nnc(-c3cc4ccccc4cc3O)n2CC)s1	Pin1 inh inconclusive, gsp antag 28.2µM
C/C(O)=C(/C#N)c1nc2ccccc2[nH]1	none
Cc1cc(O)c(Sc2ncn[nH]2)cc1NS(=O)(=O)c1ccc(Cl)cc1	none
COCCNC(=O)c1cn(C)c2ccc(S(=O)(=O)N(C)C3CCCCC3)cc2c1=O	gsp antag 11.2µM
CN(C)CCNc1ccc2ncn3c4ccc(O)cc4c(=O)c1c23	Pin1 inh inconclusive, gsp antag inconclusive, gsp agonist 14µM (no result: TSHR antag)
CCOc1ccc(CCNC(=O)CS(=O)Cc2nc(-c3ccc(OC)c(OC)c3)oc2C)cc1OCC (centres undefined)	none
COc1ccc(OCC(=O)NNC(=O)C2CCN(c3ncnc4sc(C)c(C)c34)CC2)cc1	gsp antag inconclusive
O=C(CNC(c1ccccc1)c1ccccc1)Nc1ccccc1Br	none

Source: PubChem
